Measured values published in the supplement of paper PMC7156485.
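Note: TDF denotes transformed human dermal fibroblasts of mesenchymal origin.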

The compounds below were run on TDF (assay: cell number relative to DMSO (% of DMSO); higher = more cells (less growth inhibition / toxicity)). Settings: concentration: 10 µM; 24 h.
Outline: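 In 384-well plates holding 800 HCC1569 or TDF cells per well in RPMI with 10% FBS, compounds were tested at 10 µM for 24 h at 37 °C in triplicate. Fixation used 3.7% formaldehyde. Staining used a rabbit anti-H1.0 antibody with an AlexaFluor 647 secondary, plus DAPI. Each value, H1.0 nuclear intensity or cell number, is a median of replicates shown as percent of the plate control, and HCC1569 values were smoothed for positional effects.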
Work on `CCCCCCCCCCCCCCCC(=O)NCCO` [Palmitylethanolamide] yielded a cell number of 104.
With `O=C(O)C=Cc1cnc[nH]1` [4-Imidazoleacrylic acid] the cell number was 107.
In the case of `C[n+]1cccc(C(=O)O)c1.[Cl-]`, the cell number is reported as 94.
Work on `COC1(C2=NCCN2)COc2ccccc2O1.Cl` (stereo not given) yielded a cell number of 108.
Compound `O=Nc1ccc2oc(=O)ccc2c1` [6-Nitroso-1,2-benzopyrone] has a cell number of 103.
In the case of `Cn1ccnc1` [1-Methylimidazole], the cell number is reported as 105.
In the case of `OCCN1CCN(CCCN2c3ccccc3Sc3ccc(Cl)cc32)CC1` [Perphenazine], the cell number is reported as 90.8.
With `CC(C)NCC(O)COc1ccc(CC(N)=O)cc1` (stereo not drawn) [S(-)-Atenolol] the cell number was 105.
`O=C(Nc1cccc(C(=O)Nc2ccc(S(=O)(=O)[O-])c3cc(S(=O)(=O)[O-])cc(S(=O)(=O)[O-])c23)c1)Nc1cccc(C(=O)Nc2ccc(S(=O)(=O)[O-])c3cc(S(=O)(=O)[O-])cc(S(=O)(=O)[O-])c23)c1.[Na+].[Na+].[Na+].[Na+].[Na+].[Na+]` showed a cell number of 110.
`COc1ncnc(NS(=O)(=O)c2ccc(N)cc2)c1OC` [Sulfadoxine] showed a cell number of 97.4.
With `COC(=O)[C@@H](N)Cc1ccc(O)c(O)c1.Cl` [L-3,4-Dihydroxyphenylalanine methyl ester hydrochloride] the cell number was 110.
Work on `CN(CC=CC#CC(C)(C)C)Cc1cccc2ccccc12` [Terbinafine] yielded a cell number of 110.
For `O=c1cc(N2CCOCC2)oc2c(-c3ccccc3)cccc12`, the cell number was 102.
`CCCCCCCCCCCCCCCCCCOCC(COP(=O)([O-])OCC[N+](C)(C)C)OC` (stereo not given) [1-Octadecyl-2-methylglycero-3 PC] gave a cell number of 100.
`CCCCCCCC/C=C\CCCCCCCC(N)=O` [(9Z)-9-octadecenamide] gave a cell number of 102.
In the case of `CCC12CCCN3CCc4c(n(c5ccccc45)C(O)(C(=O)OC)C1)C32` (stereo not given) [Vincamine], the cell number is reported as 95.8.
`Nc1nc(=O)c2ncn(COCCO)c2[nH]1` [Acyclovir] showed a cell number of 104.
`COc1cc(NC(C)CCCN)c2ncccc2c1` (stereo not given) [Primaquine] was tested, and the cell number was 104.
`O=C1CC(=O)c2c(Cl)c(Cl)c(Cl)c(Cl)c21` [4,5,6,7-tetrachloro-1H-indene-1,3(2H)-dione] was tested, and the cell number was 103.
For `O=c1cc(N2CCOCC2)oc2c1ccc1ccccc12` [NU 7026 - 2-(4-Morpholinyl)-4H-naphthol[1,2-b]pyran-4-one], the cell number was 106.
`NNC(=O)c1ccncc1` [Isoniazid] was tested, and the cell number was 104.
Compound `COc1cc2ncn(-c3cc(OCc4ccc(S(C)(=O)=O)cc4)c(C(N)=O)s3)c2cc1OC` [Polo-like Kinase Inhibitor I] has a cell number of 96.2.
With `O=c1cc(-c2ccc(O)cc2)oc2cc(OC3OC(CO)C(O)C(O)C3O)cc(O)c12` (stereo not given) [Apigenin-7-glucoside] the cell number was 99.3.
`CCN(CC)C(=O)c1ccc(Nc2nc(OCC3CCCCC3)c3[nH]cnc3n2)cc1` [Cdk2 Inhibitor IV,                 NU6140] gave a cell number of 51.1.
Compound `COC(=O)C1=C(C)NC(C)=C([N+](=O)[O-])C1c1ccccc1C(F)(F)F` (racemic) has a cell number of 103.
For `CC1=C(C)C(=O)C(CCCCC#CCCCC#CCO)=C(C)C1=O` [Docebenone], the cell number was 75.3.
`CN(C)c1nc(N)c(C(=O)N=C(N)N)nc1Cl.Cl` [5-(N,N-Dimethyl)amiloride hydrochloride] gave a cell number of 89.7.
Compound `Cc1cnc(-c2cnc(NCCNc3ccc(C#N)cn3)nc2-c2ccc(Cl)cc2Cl)[nH]1` has a cell number of 74.4.
In the case of `CC(C)(CCCCCCCCCCC(C)(C)CC(=O)O)CC(=O)O` [3,3,14,14-tetramethylhexadecanedioic acid], the cell number is reported as 97.7.
Compound `CC(=O)NCCc1ccc(O)c(O)c1` [N-Acetyldopamine monohydrate] has a cell number of 111.
For `N#CC(=Cc1ccc(O)cc1)C(N)=C(C#N)C#N`, the cell number was 96.7.
For `Cl.Oc1ccc(C2CNCCc3c2cc(O)c(O)c3Cl)cc1` (stereo not given) [Fenoldopam.HCl], the cell number was 97.8.
Work on `CCCCCCCCC=CCCCCCCCC(N)=O` [9,10-Octadecenoamide] yielded a cell number of 103.
`COc1c2ccoc2cc2oc(C)cc(=O)c12` [Visnagin] was tested, and the cell number was 102.
`O=c1ccc2ccc(O)c(O)c2o1` [7,8-dihydroxy-2H-chromen-2-one] was tested, and the cell number was 79.9.
